Read-out in assay [1]: NAD(P)H dehydrogenase [quinone] 1 (NQO1), NQO1 (gene 1728)
As to the kind of experiment: LTEA_HepaRG_NQO1: Life Technologies and Expression Analysis (LTEA) Assay for NAD(P)H dehydrogenase [quinone] 1 (NQO1) using HepaRG (AID 2283526). The settings on record: mRNA level, 48 h; actives raise or lower the signal. Put shortly: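 In this assay, gene expression is read by qRT-PCR after 48 h exposure of HepaRG cells to eight concentrations (max 100 uM, half-log) in 0.5% DMSO. Each chemical runs in duplicate, and activity is scored relative to vehicle.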

Read-out in assay [2]: Nuclear factor erythroid 2-related factor 2 (Homo sapiens) (UniProt Q16236)
Nature of the assay: LTEA_HepaRG_NFE2L2: Life Technologies and Expression Analysis (LTEA) Assay for Nuclear factor erythroid 2-related factor 2 (NFE2L2) Transcription Factor using HepaRG (AID 2283527). The settings on record: mRNA level, 48 h; actives raise or lower the signal. The method, boiled down: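 HepaRG, 48 h dosing, 8-pt half-log series from 100 uM in 0.5% DMSO, duplicates. Read-out: NFE2L2 mRNA by qRT-PCR (ACTB/GAPDH/POLR2A normalization). Bidirectional curve fit vs DMSO baseline.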

Read-out in assay [3]: succinate dehydrogenase complex iron sulfur subunit B (SDHB), SDHB (gene 6390)
Nature of the assay: LTEA_HepaRG_SDHB: Life Technologies and Expression Analysis (LTEA) Assay for succinate dehydrogenase complex iron sulfur subunit B (SDHB) using HepaRG (AID 2283528). To be noted: mRNA level, 48 h; actives raise or lower the signal. The method, boiled down:
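SDHB transcript level read by TaqMan qRT-PCR, housekeeping-normalised (ACTB, GAPDH, POLR2A), after 48 h chemical treatment of plated HepaRG cells; eight concentrations top 100 uM, half-log steps, 0.5% DMSO, duplicates; fitted both directions against DMSO.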

Read-out in assay [4]: Signal transducer and activator of transcription 3 (Homo sapiens) (UniProt P40763)
As to the kind of experiment: LTEA_HepaRG_STAT3: Life Technologies and Expression Analysis (LTEA) Assay for Signal transducer and activator of transcription (STAT3) using HepaRG (AID 2283529). To be noted: mRNA level, 48 h; actives raise or lower the signal. The method, boiled down: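 HepaRG, 48 h exposure, 8-pt half-log series (top 100 uM), 0.5% DMSO vehicle, duplicates. Readout: STAT3 transcript by Fluidigm qRT-PCR, housekeeping-normalized; bidirectional fit vs DMSO baseline.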

Read-out in assay [5]: sulfotransferase 2A1 (SULT2A1), SULT2A1 (gene 6822)
As to the kind of experiment: LTEA_HepaRG_SULT2A1: Life Technologies and Expression Analysis (LTEA) Assay for sulfotransferase 2A1 (SULT2A1) using HepaRG (AID 2283531). The settings on record: mRNA level, 48 h; actives raise or lower the signal. Put shortly: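 Transcript levels of SULT2A1, quantified by qRT-PCR and normalized to three housekeeping genes, serve as the readout. Human HepaRG cultures receive test chemicals for 48 h at up to 100 uM in half-log steps, with 0.5% DMSO vehicle.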

Read-out in assay [6]: Transforming Growth Factor (TGFA), TGFA (gene 7039)
As to the kind of experiment: LTEA_HepaRG_TGFA: Life Technologies and Expression Analysis (LTEA) Assay for Transforming Growth Factor (TGFA) using HepaRG (AID 2283532). The settings on record: mRNA level, 48 h; actives raise or lower the signal. Put shortly:
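qRT-PCR read-out of TGFA transcript, normalized to three housekeeping genes, fitted bidirectionally against 0.5% DMSO baseline. Human HepaRG cultures received chemicals for 48 h at eight half-log concentrations, top 100 uM.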

Read-out in assay [7]: Transforming Growth Factor (TGFB1), TGFB1 (gene 7040)
Nature of the assay: LTEA_HepaRG_TGFB1: Life Technologies and Expression Analysis (LTEA) Assay for Transforming Growth Factor (TGFB1) Transporter using HepaRG (AID 2283533). To be noted: mRNA level, 48 h; actives raise or lower the signal. Put shortly:
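HepaRG, 48 h post-plating, switched to serum-free induction medium; chemicals 100 uM top, half-log, 8 pts, 0.5% DMSO, dup; 48 h exposure; RNA → Fluidigm TaqMan qRT-PCR; norm ACTB/GAPDH/POLR2A; bidirectional fit vs DMSO.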

Read-out in assay [8]: TIMP1, TIMP1 (gene 7076)
As to the kind of experiment: LTEA_HepaRG_TIMP1: Life Technologies and Expression Analysis (LTEA) Assay for TIMP1 using HepaRG (AID 2283534). The settings on record: mRNA level, 48 h; actives raise or lower the signal. The method, boiled down:
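Readout is TIMP1 mRNA level measured by qRT-PCR and normalized to three housekeeping genes. Human HepaRG cells were treated for 48 h in duplicate at eight concentrations up to 100 uM (0.5% DMSO); gain or loss fitted against DMSO.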

Read-out in assay [9]: Tumor necrosis factor receptor 1 (TNFRSF1A), TNFRSF1A (gene 7132)
Nature of the assay: LTEA_HepaRG_TNFRSF1A: Life Technologies and Expression Analysis (LTEA) Assay for Tumor necrosis factor receptor 1 (TNFRSF1A) using HepaRG (AID 2283535). To be noted: mRNA level, 48 h; actives raise or lower the signal. The method, boiled down: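 Read-out is TNFRSF1A transcript level by TaqMan qRT-PCR, normalized to three housekeeping genes, scored as gain or loss of signal versus 0.5% DMSO. Human HepaRG cells received test chemicals for 48 h at up to 100 uM (half-log series).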

Read-out in assay [10]: Thyroid Hormone Responsive (THRSP), THRSP (gene 7069)
Nature of the assay: LTEA_HepaRG_THRSP: Life Technologies and Expression Analysis (LTEA) Assay for Thyroid Hormone Responsive (THRSP) using HepaRG (AID 2283536). The settings on record: mRNA level, 48 h; actives raise or lower the signal. Put shortly: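 qRT-PCR read-out (Fluidigm TaqMan), housekeeping-normalized (ACTB/GAPDH/POLR2A). HepaRG, 48 h chemical exposure, 8-pt half-log series from 100 uM in 0.5% DMSO, duplicates. Bidirectional curve fit vs 0.5% DMSO baseline.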

Read-out in assay [11]: Cellular tumor antigen p53 (Homo sapiens) (UniProt P04637)
Nature of the assay: LTEA_HepaRG_TP53: Life Technologies and Expression Analysis (LTEA) Assay for Tumor Protein P53 (TP53) using HepaRG (AID 2283537). To be noted: mRNA level, 48 h; actives raise or lower the signal. The method, boiled down: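 TP53 transcript measured by qRT-PCR, normalized to three housekeeping genes, after 48 h treatment of human HepaRG cultures with chemicals from 100 uM downward in half-log steps (0.5% DMSO vehicle, serum-free induction medium). Up- or down-regulation fitted against DMSO.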

Read-out in assay [12]: UDP glucuronosyltransferase (UGT1A1), UGT1A1 (gene 54658)
Nature of the assay: LTEA_HepaRG_UGT1A1: Life Technologies and Expression Analysis (LTEA) Assay for UDP glucuronosyltransferase (UGT1A1) using HepaRG (AID 2283538). To be noted: mRNA level, 48 h; actives raise or lower the signal. The method, boiled down:
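mRNA induction or loss of UGT1A1, by TaqMan qRT-PCR, in duplicate HepaRG wells after 48 h exposure to half-log dilutions topping at 100 uM; DMSO (0.5%) served as baseline.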

Read-out in assay [13]: UDP glucuronosyltransferase (UGT1A6), UGT1A6 (gene 54578)
As to the kind of experiment: LTEA_HepaRG_UGT1A6: Life Technologies and Expression Analysis (LTEA) Assay for UDP glucuronosyltransferase (UGT1A6) using HepaRG (AID 2283539). The settings on record: mRNA level, 48 h; actives raise or lower the signal. The method, boiled down: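 HepaRG, 48 h post-plating switch to serum-free induction medium; chemical 48 h, 100 uM top, half-log x8, duplicate, 0.5% DMSO. Phenobarbital 1mM induction control. UGT1A6 mRNA by TaqMan qRT-PCR; gain/loss fit vs DMSO.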

Read-out in assay [14]: X-box binding protein 1 (XBP1), XBP1 (gene 7494)
Nature of the assay: LTEA_HepaRG_XBP1: Life Technologies and Expression Analysis (LTEA) Assay for X-box binding protein 1 (XBP1) using HepaRG (AID 2283540). The settings on record: mRNA level, 48 h; actives raise or lower the signal. The method, boiled down: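 Transcript levels of XBP1, measured by qRT-PCR and normalised to three housekeeping genes, were fitted bidirectionally relative to 0.5% DMSO controls. Human HepaRG cells received eight-point half-log dilutions from 100 uM for 48 h.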

The nature of assay [15]: LTEA_HepaRG_LDH_cytotoxicity: Cytotoxicity Assessment in the Life Technologies and Expression Analysis (LTEA) Assay (AID 2283563; active = hit-call score of the fitted dose curve at least 0.9, where 1 is the maximum). Put shortly:
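Cells were thawed and plated for 48 h. Medium was then replaced with serum-free induction medium. Chemicals (8 half-log points, maximum 100 uM, 0.5% DMSO) were added in duplicate for 48 h, after which spent medium was assayed for LDH.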

A short description of assay [16]: TOX21_p53_BLA_p2_viability: Viability Assessment in the Tox21 HCT-116 p53 Agonism Beta-lactamase Assay, Phase 2 (AID 2283591; active = hit-call score of the fitted dose curve at least 0.9, where 1 is the maximum;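 note: compound exposure lasted 16 h at 37 °C; actives lower the ATP signal meaning cytotoxicity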). Put shortly: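 HCT116 p53-bla cells, 4000/well, dosed after 5 h plating (217-fold dilution of DMSO stocks) and incubated 16 h at 37C. Viability taken as cellular ATP by CellTiter-Glo luminescence after 30 min RT; signal loss marks cytotoxicity.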

In assay [17] the target is Cellular tumor antigen p53 (Homo sapiens) (UniProt P04637). Nature of the assay: TOX21_p53_BLA_p2_ratio: Tox21 HCT-116 p53 Agonism Beta-lactamase Assay, Ratio, Phase 2 (AID 2283592; active = hit-call score of the fitted dose curve at least 0.9, where 1 is the maximum). The method, boiled down:
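Plated HCT116 p53-bla cells (4000/well) received compound after 5 h, then 16 h at 37C/5% CO2. CCF4-AM added, 2 h RT. Ratio of 460 to 530 nm emission taken as the p53 reporter signal.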

Assay [18] in a line: TOX21_p53_BLA_p3_viability: Viability Assessment in the Tox21 HCT-116 p53 Agonism Beta-lactamase Assay, Phase 3 (AID 2283593; active = hit-call score of the fitted dose curve at least 0.9, where 1 is the maximum;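 note: cells exposed to compound for 16 h before reading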). The method, boiled down: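 HCT116 cells, 4000/well, dosed 5 h after plating by pin transfer (217-fold dilution from DMSO stock) and incubated 16 h at 37C, 5% CO2. Viability read as ATP luminescence with CellTiter-Glo after 30 min at room temperature.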

Consider three compounds from PubChem BioAssay (EPA / NIEHS).

Records with an inconclusive call do not appear. Calls of active or inactive are those of the source. Rule for the calls, unless noted: active = hit-call score of the fitted dose curve at least 0.9, where 1 is the maximum; inactive = score below 0.9.

Sequence of Signal transducer and activator of transcription 3 (Homo sapiens) (P40763 whole entry, looked up): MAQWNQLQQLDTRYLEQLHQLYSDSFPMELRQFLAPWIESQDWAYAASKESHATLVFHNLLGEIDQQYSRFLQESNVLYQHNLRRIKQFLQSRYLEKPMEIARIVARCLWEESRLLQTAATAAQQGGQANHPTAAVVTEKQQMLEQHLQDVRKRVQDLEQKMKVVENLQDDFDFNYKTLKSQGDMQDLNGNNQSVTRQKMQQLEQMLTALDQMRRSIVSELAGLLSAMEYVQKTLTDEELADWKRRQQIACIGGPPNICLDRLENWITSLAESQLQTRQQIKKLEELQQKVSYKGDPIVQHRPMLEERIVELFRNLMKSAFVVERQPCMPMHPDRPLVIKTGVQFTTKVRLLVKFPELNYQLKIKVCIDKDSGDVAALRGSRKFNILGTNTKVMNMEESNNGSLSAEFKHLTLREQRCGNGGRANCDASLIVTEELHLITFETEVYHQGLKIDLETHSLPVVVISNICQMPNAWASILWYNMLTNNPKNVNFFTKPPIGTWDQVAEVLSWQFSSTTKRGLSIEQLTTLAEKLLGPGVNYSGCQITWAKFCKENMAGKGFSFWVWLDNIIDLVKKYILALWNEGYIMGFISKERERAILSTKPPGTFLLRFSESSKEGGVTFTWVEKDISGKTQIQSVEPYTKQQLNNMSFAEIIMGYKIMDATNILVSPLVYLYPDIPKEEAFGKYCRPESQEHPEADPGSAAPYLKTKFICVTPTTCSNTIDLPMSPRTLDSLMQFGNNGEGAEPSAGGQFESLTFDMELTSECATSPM
Sequence of Nuclear factor erythroid 2-related factor 2 (Homo sapiens) (Q16236 whole entry, looked up): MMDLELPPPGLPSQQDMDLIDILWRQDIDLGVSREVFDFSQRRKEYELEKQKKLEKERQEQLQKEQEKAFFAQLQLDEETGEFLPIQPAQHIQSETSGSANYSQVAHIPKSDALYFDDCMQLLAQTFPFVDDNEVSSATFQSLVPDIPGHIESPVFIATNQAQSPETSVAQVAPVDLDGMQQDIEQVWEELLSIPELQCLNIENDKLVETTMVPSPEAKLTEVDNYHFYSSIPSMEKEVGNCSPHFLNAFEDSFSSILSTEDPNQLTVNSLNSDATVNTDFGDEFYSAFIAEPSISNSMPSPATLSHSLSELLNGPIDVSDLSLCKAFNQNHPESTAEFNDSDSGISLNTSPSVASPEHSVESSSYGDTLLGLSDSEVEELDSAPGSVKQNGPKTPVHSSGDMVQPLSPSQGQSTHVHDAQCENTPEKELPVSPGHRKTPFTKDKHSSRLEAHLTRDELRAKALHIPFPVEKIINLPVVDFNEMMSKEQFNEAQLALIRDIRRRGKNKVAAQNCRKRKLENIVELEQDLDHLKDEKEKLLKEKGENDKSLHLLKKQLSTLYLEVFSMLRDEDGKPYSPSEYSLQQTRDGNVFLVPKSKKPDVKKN
Sequence of Cellular tumor antigen p53 (Homo sapiens) (P04637 whole entry, looked up): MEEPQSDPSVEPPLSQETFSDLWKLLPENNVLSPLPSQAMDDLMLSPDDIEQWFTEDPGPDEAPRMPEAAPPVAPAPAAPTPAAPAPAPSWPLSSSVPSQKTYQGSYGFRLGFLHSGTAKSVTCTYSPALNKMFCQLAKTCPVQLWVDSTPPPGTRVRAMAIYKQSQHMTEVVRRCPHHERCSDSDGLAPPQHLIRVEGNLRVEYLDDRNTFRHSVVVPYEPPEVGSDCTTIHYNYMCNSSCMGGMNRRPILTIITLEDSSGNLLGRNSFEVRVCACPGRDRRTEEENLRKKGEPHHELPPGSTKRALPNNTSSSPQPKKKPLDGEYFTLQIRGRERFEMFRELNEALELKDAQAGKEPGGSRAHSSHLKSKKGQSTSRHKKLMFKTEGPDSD

One may read the AC50 as the concentration giving half of the maximal activity seen. As to `CC(=NC#N)N(C)Cc1ccc(Cl)nc1`, the result in [1], in assay [2], in [3], in assay [4], in assay [5] and in assay [6] was inactive. In addition, the call in [7], in assay [8], in assay [9], in assay [10], in assay [11] and in assay [13] was inactive. For the same compound, the call in [14], in assay [15], in assay [16], in assay [17] and in assay [18] was inactive. Besides, the AC50 in assay [12] is 50 µM (active).
As for `COc1cccc(C(=O)NN(C(=O)c2cc(C)cc(C)c2)C(C)(C)C)c1C`, the call in assay [1], in [2], in assay [3], in assay [6], in assay [7] and in assay [8] was inactive. Besides, the compound was classed as inactive in assay [9], in assay [11], in assay [13], in assay [14], in assay [15] and in assay [16]. Also, the outcome in assay [17] and in assay [18] was inactive. In addition, the AC50 in assay [4] was 5.4 µM (active); in assay [5], 32.5 µM (active); in assay [10] it was 12.2 µM (active); in [12] it was 2.32 µM (active).
Turning to `CCOP(=O)(OCC)Oc1cc(C)nc(C(C)C)n1`, the call in [1], in [2], in assay [3], in assay [4], in assay [5] and in assay [6] was inactive. Further, the compound was called inactive in [7], in assay [8], in assay [9], in assay [10], in assay [11] and in assay [12]. In addition, the result in [13], in assay [14], in assay [15], in assay [17] and in assay [18] was inactive.
